The panel holds about 83,000 compounds, 20% with a hit somewhere; the sample as a whole holds those more often.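 Treatment: one concentration, 48 hours, 96-well format. Scoring: percent growth, with anything below 10 considered active.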 Unmarked numbers belong to inactive results. Active and inactive are the calls of the source.
How the values were obtained:
Assay in all cases: NCI-60 one-dose screen, 48 h (100 = growth as untreated, 0 = no growth, -100 = all killed)
Conditions in all cases: 10 µM unless noted
DU-145 prostate = tested on: DU-145 prostate
K-562 leukemia = tested on: K-562 leukemia
MALME-3M melanoma = tested on: MALME-3M melanoma
MDA-MB-231 breast = tested on: MDA-MB-231 breast
RXF 393 renal = tested on: RXF 393 renal
SF-268 CNS = tested on: SF-268 CNS
SF-295 CNS = tested on: SF-295 CNS
SF-539 CNS = tested on: SF-539 CNS
UACC-257 melanoma = tested on: UACC-257 melanoma
M14 melanoma = tested on: M14 melanoma
HCT-15 colon = tested on: HCT-15 colon
HT29 colon = tested on: HT29 colon
SNB-75 CNS = tested on: SNB-75 CNS
SNB-19 CNS = tested on: SNB-19 CNS
U251 CNS = tested on: U251 CNS
PC-3 prostate = tested on: PC-3 prostate
SK-MEL-5 melanoma = tested on: SK-MEL-5 melanoma
UACC-62 melanoma = tested on: UACC-62 melanoma
LOX IMVI melanoma = tested on: LOX IMVI melanoma
SK-MEL-28 melanoma = tested on: SK-MEL-28 melanoma

Nc1ncnc2c1c(-c1ccc(Oc3ccccc3)cc1)nn2C[C@H]1SSC[C@@H]1O
growth (DU-145 prostate): 48% | growth (K-562 leukemia): 5.41% (active) | growth (MALME-3M melanoma): -48.4% (active) | growth (MDA-MB-231 breast): 61.4% | growth (RXF 393 renal): 28.7% | growth (SF-268 CNS): 43.4% | growth (SF-295 CNS): 48.4% | growth (SF-539 CNS): 38% | growth (UACC-257 melanoma): 9.88% (active) | growth (M14 melanoma): -90% (active) | growth (HCT-15 colon): 65.7% | growth (HT29 colon): 5.36% (active) | growth (SNB-75 CNS): 37.3% | growth (SNB-19 CNS): 66.5% | growth (U251 CNS): 45.9% | growth (PC-3 prostate): 64% | growth (SK-MEL-5 melanoma): -73.9% (active) | growth (UACC-62 melanoma): -66.7% (active) | growth (LOX IMVI melanoma): 11.9% | growth (SK-MEL-28 melanoma): -29.4% (active)

COc1cc2ncn3c(=O)c4c5c(sc4nc3c2cc1OC)CCCCC5
growth (DU-145 prostate): 111% | growth (K-562 leukemia): 97.3% | growth (MALME-3M melanoma): 93.7% | growth (MDA-MB-231 breast): 91.7% | growth (RXF 393 renal): 105% | growth (SF-268 CNS): 93.7% | growth (SF-295 CNS): 105% | growth (SF-539 CNS): 100% | growth (UACC-257 melanoma): 105% | growth (M14 melanoma): 106% | growth (HCT-15 colon): 107% | growth (HT29 colon): 112% | growth (SNB-75 CNS): 73.2% | growth (SNB-19 CNS): 102% | growth (U251 CNS): 102% | growth (PC-3 prostate): 90.9% | growth (SK-MEL-5 melanoma): 94.9% | growth (UACC-62 melanoma): 93.7% | growth (LOX IMVI melanoma): 88.2% | growth (SK-MEL-28 melanoma): 107%

COc1ccc(C2=NN(C(=O)COc3ccc(Cl)cc3)C(O)(c3cc(F)c(Cl)cc3Cl)C2)cc1 (stereo not given)
growth (DU-145 prostate): 105% | growth (K-562 leukemia): 82.4% | growth (MALME-3M melanoma): 85.8% | growth (MDA-MB-231 breast): 105% | growth (RXF 393 renal): 94.1% | growth (SF-268 CNS): 102% | growth (SF-295 CNS): 80.6% | growth (SF-539 CNS): 89.3% | growth (UACC-257 melanoma): 98.6% | growth (M14 melanoma): 85.2% | growth (HCT-15 colon): 98.6% | growth (HT29 colon): 99.4% | growth (SNB-75 CNS): 88.2% | growth (SNB-19 CNS): 94.7% | growth (U251 CNS): 104% | growth (PC-3 prostate): 75% | growth (SK-MEL-5 melanoma): 114% | growth (UACC-62 melanoma): 111% | growth (LOX IMVI melanoma): 83.8% | growth (SK-MEL-28 melanoma): 103%

CCN(CC)c1ccc(C2CC(c3cc(OC)c(OC)c(OC)c3)=NN2)cc1 (stereo not given)
growth (DU-145 prostate): -36.1% (active) | growth (K-562 leukemia): 5.52% (active) | growth (MALME-3M melanoma): 108% | growth (MDA-MB-231 breast): 31.7% | growth (RXF 393 renal): -20.9% (active) | growth (SF-268 CNS): 28.1% | growth (SF-295 CNS): 33.9% | growth (SF-539 CNS): -43.1% (active) | growth (UACC-257 melanoma): 30.8% | growth (M14 melanoma): 5.55% (active) | growth (HCT-15 colon): 36.1% | growth (HT29 colon): -3.21% (active) | growth (SNB-75 CNS): 18.7% | growth (SNB-19 CNS): 14% | growth (U251 CNS): 33% | growth (PC-3 prostate): 26.3% | growth (SK-MEL-5 melanoma): -26.4% (active) | growth (UACC-62 melanoma): 48.5% | growth (LOX IMVI melanoma): 40.5% | growth (SK-MEL-28 melanoma): 64.8%

COc1cccc(-c2nc3sccn3c2-c2ccnc(NCCNC(=O)c3ccccc3)n2)c1
growth (DU-145 prostate): 100% | growth (K-562 leukemia): 67.5% | growth (MALME-3M melanoma): 26.7% | growth (MDA-MB-231 breast): 83.5% | growth (RXF 393 renal): 86.3% | growth (SF-268 CNS): 92.7% | growth (SF-295 CNS): 85.4% | growth (SF-539 CNS): 97.7% | growth (UACC-257 melanoma): 69.7% | growth (M14 melanoma): 40.1% | growth (HCT-15 colon): 81.9% | growth (HT29 colon): 53.5% | growth (SNB-75 CNS): 92.6% | growth (SNB-19 CNS): 110% | growth (U251 CNS): 102% | growth (PC-3 prostate): 79.7% | growth (SK-MEL-5 melanoma): 55.3% | growth (UACC-62 melanoma): 24.6% | growth (LOX IMVI melanoma): 54.7% | growth (SK-MEL-28 melanoma): 64.2%

O=C(O)c1ccc(-c2nn(-c3ccc(C(=O)O)cc3)cc2/C=N/Nc2c(F)c(F)cc(F)c2F)cc1
growth (DU-145 prostate): 105% | growth (K-562 leukemia): 105% | growth (MALME-3M melanoma): 93.7% | growth (MDA-MB-231 breast): 105% | growth (RXF 393 renal): 112% | growth (SF-268 CNS): 93.2% | growth (SF-295 CNS): 102% | growth (SF-539 CNS): 102% | growth (UACC-257 melanoma): 95.7% | growth (M14 melanoma): 96.6% | growth (HCT-15 colon): 107% | growth (HT29 colon): 99.6% | growth (SNB-75 CNS): 105% | growth (SNB-19 CNS): 110% | growth (U251 CNS): 104% | growth (PC-3 prostate): 101% | growth (SK-MEL-5 melanoma): 107% | growth (UACC-62 melanoma): 106% | growth (LOX IMVI melanoma): 100% | growth (SK-MEL-28 melanoma): 104%

C#C[C@@]1(O)[C@@H](CO)O[C@@H](n2cc(Br)c3c(Cl)ccnc32)[C@@H]1O
growth (DU-145 prostate): -41.3% (active) | growth (K-562 leukemia): 14.3% | growth (MALME-3M melanoma): 62.1% | growth (MDA-MB-231 breast): -26.6% (active) | growth (RXF 393 renal): -15.9% (active) | growth (SF-268 CNS): 61.7% | growth (SF-295 CNS): 26.6% | growth (SF-539 CNS): 17.8% | growth (UACC-257 melanoma): 91.3% | growth (M14 melanoma): 62.4% | growth (HCT-15 colon): 8.13% (active) | growth (HT29 colon): 12.2% | growth (SNB-75 CNS): 35.9% | growth (SNB-19 CNS): 37.1% | growth (U251 CNS): 70.9% | growth (PC-3 prostate): -25.7% (active) | growth (SK-MEL-5 melanoma): 73.7% | growth (UACC-62 melanoma): 68% | growth (LOX IMVI melanoma): -34% (active) | growth (SK-MEL-28 melanoma): 98.9%

CCOC(=O)c1[nH]c(-c2ccc(Cl)cc2)cc1-c1cccnc1
growth (DU-145 prostate): 19% | growth (K-562 leukemia): 6.33% (active) | growth (MALME-3M melanoma): 72.7% | growth (MDA-MB-231 breast): 40.3% | growth (RXF 393 renal): -2.78% (active) | growth (SF-268 CNS): 46.6% | growth (SF-295 CNS): 10.9% | growth (SF-539 CNS): -24.8% (active) | growth (UACC-257 melanoma): 86.3% | growth (M14 melanoma): 14.3% | growth (HCT-15 colon): 21.8% | growth (HT29 colon): 6.32% (active) | growth (SNB-75 CNS): -1.8% (active) | growth (SNB-19 CNS): 52.9% | growth (U251 CNS): 20.8% | growth (PC-3 prostate): 14% | growth (SK-MEL-5 melanoma): 27.1% | growth (UACC-62 melanoma): 38.8% | growth (LOX IMVI melanoma): 48.5% | growth (SK-MEL-28 melanoma): 47.8%

From PubChem BioAssay (NCI)
